Screening results: PubChem, several laboratories
Compounds with a hit are over-represented: about 0.79% of the library has one in this group of screens.
LANA-H2B inh – blocks KSHV LANA binding to histone H2A/H2B; cell-free LANA-H2A/H2B peptide, fluorescence polarization; 320,000 tested, 0.6% active; AID 2629; Q9QR71; inhibition, % (test concentration not listed); in the data active means inhibition mostly above about 10%, no sharp cut-off; inactive means mostly below about 6.7%
HDAC3 inhib – inhibitors of human histone deacetylase 3; 320,000 tested, 0.15% active; recombinant HDAC3, fluorogenic peptide/trypsin coupled, fluorescence; inhibition, % at 8.3 µM; in the data active means inhibition above about 26%, passing the limit was not always enough
DAGLB inhibitor – blocks human DAGLB lipase activity; 340,000 tested, 0.059% active; HEK293T DAGLB membrane lysate, EnzChek fluorogenic substrate; inhibition, % at 5.17 µM; Q8NCG7; AID 504411; in the data active means inhibition above about 34%
Target sequence (Q8NCG7 whole entry, looked up): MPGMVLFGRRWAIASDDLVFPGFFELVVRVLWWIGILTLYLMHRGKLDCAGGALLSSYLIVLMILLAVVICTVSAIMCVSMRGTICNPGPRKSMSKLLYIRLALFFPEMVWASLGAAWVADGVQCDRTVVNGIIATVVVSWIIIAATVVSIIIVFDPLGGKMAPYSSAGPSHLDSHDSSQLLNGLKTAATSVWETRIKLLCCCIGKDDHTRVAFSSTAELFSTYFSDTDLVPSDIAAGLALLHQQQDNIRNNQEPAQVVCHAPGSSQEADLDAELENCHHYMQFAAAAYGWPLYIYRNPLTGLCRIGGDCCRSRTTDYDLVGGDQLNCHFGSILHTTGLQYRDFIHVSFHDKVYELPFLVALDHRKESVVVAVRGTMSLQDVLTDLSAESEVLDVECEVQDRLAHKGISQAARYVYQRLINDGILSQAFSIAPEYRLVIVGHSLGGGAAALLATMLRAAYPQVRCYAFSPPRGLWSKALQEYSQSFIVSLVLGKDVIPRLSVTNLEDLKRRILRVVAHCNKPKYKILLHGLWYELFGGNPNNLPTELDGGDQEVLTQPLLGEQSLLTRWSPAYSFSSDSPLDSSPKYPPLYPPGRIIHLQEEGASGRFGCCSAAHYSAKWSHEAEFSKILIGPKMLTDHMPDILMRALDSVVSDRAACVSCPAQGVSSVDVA
iPSC survival up – enhancers of human iPSC single-cell survival; hiPSC single-cell survival, ATPlite luminescence; 100% = ROCK inhibitor wells, 0% = DMSO; survival enhancement, % at 20 µM; 360,000 tested, 0.044% active; AID 602274; in the data active means survival enhancement above about 18%;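 further: cells exposed to compounds for 16 hours before the ATP read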
A number is an active result; n = inactive; x = no result shown; + = active, no number; ! = not active in a repeat.

SMILES | LANA-H2B inh | HDAC3 inhib | DAGLB inhibitor | iPSC survival up
Cn1c(CC(=O)NNC(=O)c2cccnc2)nc2ccccc21 | 19 | n | n | n
CC(=O)Nc1cncc(-c2ccccc2F)n1 | x | x | x | n
CC(C)c1nnc(NC(=O)CCC(=O)NCc2cccs2)s1 | 18.2 | n | n | n
Cc1ccc(S(=O)(=O)N[C@H](C(=O)OCC(=O)NC(=O)NCc2ccco2)C(C)C)cc1 | n | n | n | 24
CS(=O)(=O)c1ccc(C(=O)N(Cc2ccccc2)c2ccccc2)cc1 | n | n | n | n
COC(=O)c1cc2n(n1)CCN(Cc1cccc(OC)c1)C2=O | 20 | n | n | n
CCC(C(=O)NC1CC(C)(C)NC(C)(C)C1)c1ccccc1 (stereo unspecified) | 13.5 | n | n | n
O=C(CCCN1C(=O)/C(=C\c2cccc(Br)c2)SC1=S)Nc1cccnc1 | 19 | n | n | n
CN(C)CCN(C(=O)c1ccc2ccccc2c1)c1nc2cc3c(cc2s1)OCO3 | x | x | n | 19
CC(C)c1cccc(C(C)C)c1NC(=O)CCN1C(=O)NC2(CCCC2)C1=O | n | n | n | n
O=C(CSc1nnc(-c2ccncc2)n1-c1ccccc1Cl)Nc1ccc(C(=O)O)cc1 | 48 | n | n | n
CCN(CC)C(=O)CSc1nc2c(sc(=S)n2-c2ccc(C)cc2C)c(=O)[nH]1 | n | n | n | n
C/C=C/c1ccc(OCCCCN2CC(C)CC(C)C2)c(OC)c1 (stereo unspecified) | 195.3 | n | n | n
COc1ccc(OC)c(NC(=O)c2cc(-c3cc(Cl)ccc3O)n[nH]2)c1 | n | n | n | n
COC(=O)c1ccccc1S(=O)(=O)N1CCC(C(=O)Nc2ccc(N3CCOCC3)cc2)CC1 | n | n | n | n
Cc1ccc(S(=O)(=O)NNC(=O)C(=O)NNS(=O)(=O)c2ccc(C)cc2)cc1 | n | n | n | n
C[C@@H](NC(=O)[C@@H]1Cc2ccccc2CN1)C(=O)Nc1ccc2c(c1)OCO2 | n | n | n | 26
Cc1ccc(S(=O)(=O)N(C)CC(=O)Nc2cc(C)ccn2)cc1 | n | n | n | n
O=C(/C=C/c1ccccc1)N1CCC[C@H]1CO | n | n | n | n
CN(C)CC/C=C1\c2ccccc2COc2ccccc21 | 70 | x | n | n
COC(=O)C(Cc1c[nH]c2ccccc12)NC(=O)c1cccc(S(=O)(=O)N2CCCCC2)c1 (stereo unspecified) | n | n | n | n
COc1cc(C(=O)NCCCn2ccnc2)cc(OC)c1OC | 11.4 | n | n | n
Cc1cccc(C(=O)OCC(=O)c2c(C)[nH]c3ccccc23)c1O | n | n | n | n
O=S(=O)(NCCCCCNS(=O)(=O)c1ccccc1)c1ccccc1 | 16! | n | n | n
O=C(CN1C(=O)C2CC=CCC2C1=O)NCC1COc2ccccc2O1 (stereo unspecified) | 51 | n | n | n
SMILES | LANA-H2B inh | HDAC3 inhib | DAGLB inhibitor | iPSC survival up
COC(=O)c1ccc(OC(=O)c2cccs2)cc1 | n | 63.0 | n | n
O=C(N/N=C1\CCCc2c1[nH]c1ccc(Cl)cc21)c1ccncc1 | 44 | n | n | n
CN(C)/C(=N\S(=O)(=O)c1ccc(F)cc1)c1ccccc1 | n | n | n | n
CC(C)n1c(=O)c2ccccc2n1CC(=O)N1CCOCC1 | x | x | x | n
O=c1c([N+](=O)[O-])c[nH]c2ccccc12 | 15 | n | n | n
COC(=O)c1ccc(-n2c(C)nc(=O)c(-c3ccccc3)c2C)cc1 | n | n | n | n
CCOc1ccc(NC(=O)CN(C)C(=O)Cc2ccc3c(c2)OCCO3)cc1OCC | x | x | n | n
Cc1ccc(NCc2nnc(SCC(=O)c3ccc4c(c3)OCCO4)o2)c(C)c1 | n | 84.9 | n | n
CCCCn1nc(C(=O)Nc2ccc(-n3cnnn3)cc2)c2ccccc2c1=O | n | n | n | n
Clc1ccc(/C=C/c2nc3ccccc3[nH]2)cc1 | n | n | n | n
COc1cccc2c1C(=O)c1c(O)c3c(c(O)c1C2=O)C[C@@](O)(C(=O)CO)C[C@@H]3OC1CC(N)C(O)C(C)O1 (stereo partly specified) | x | x | n | n
Cc1cccc(NC(=O)Cn2c(=O)n(CCC(=O)NC3CCCC3)c(=O)c3ccccc32)c1 | n | n | n | n
CCc1cccc(C)c1NC(=O)c1cc(C)oc1C | n | n | n | n
O=C(C1CC12CCCC2)N1CCC(CO)(Cc2ccccc2Cl)CC1 (stereo unspecified) | 19 | n | n | n
O=C1CN(C(=O)CN2CCCC2)C(c2ccccc2)c2cc(Br)ccc2N1 (stereo unspecified) | n | n | n | n
COc1ccc(C2=CC(=O)C[C@H](c3ccc(OC)c(OC)c3)C2)cn1 | n | n | n | 46
CC[C@@]1(C(=O)OC)N[C@H](CN(C)C(=O)C2CCCCC2)[C@@H]2C(=O)N(C)C(=O)[C@@H]21 | + | n | n | n
CCOC(=O)c1cc(C(C)(C)C)nc(SC)c1C#N | 30 | n | n | n
C/C(=N/NC(=O)c1ccccc1)C1=C(O)CC(C)(C)CC1=O | n | 71 | n | n
COc1ccc(NC(=O)C2(S(=O)(=O)c3ccc(C)cc3)CC2)cc1OC | 26 | n | n | n
COC(=O)C(Cc1ccc(O)cc1)NC(=O)C1CCN(S(=O)(=O)c2ccc(C)cc2)CC1 (stereo unspecified) | n | n | n | n
COC(=O)[C@]1(Cc2ccccc2)N[C@H](CN(C)C(=O)Nc2ccccc2)[C@@H]2C(=O)N(C)C(=O)[C@@H]21 | n | n | n | 28
CCN(C[C@H]1N[C@@](CC)(C(=O)OC)[C@H]2C(=O)N(Cc3ccccc3)C(=O)[C@@H]12)C(=O)Nc1ccc(C(F)(F)F)cc1 | + | n | n | n
CCCCCC(O)(c1ccc(OCC)cc1)C(CN1CCOCC1)c1ccccc1 (stereo unspecified) | n | 26 | n | n
COc1ccc(C(=O)CCN2CCCCCC2)cc1 | 12.2 | n | n | n
SMILES | LANA-H2B inh | HDAC3 inhib | DAGLB inhibitor | iPSC survival up
COc1ccc(Cl)cc1NC(=O)c1cc(-c2ccccc2O)n[nH]1 | 16 | n | n | n
Cc1onc(-c2c(F)cccc2Cl)c1C(=O)N1CCc2ccccc21 | 66 | n | n | n
O=C(NCc1ccc(Cl)cc1)C(=O)c1cn(CC(=O)N2CCOCC2)c2ccccc12 | n | n | n | n
CCOc1ccccc1NC(=O)Cn1c(=O)n(CCC(=O)NC2CCCC2)c(=O)c2ccccc21 | 31 | n | n | n
CC1=C(C)CC(C(=O)NCc2cccc(Cl)c2)C(C(=O)O)C1 (stereo unspecified) | n | n | n | n
COCc1c(C(=O)NCCc2ccc(OC(F)F)cc2)oc2ccccc12 | n | n | n | n
CCC(C)C(CO)NCCCn1cnc(C(=O)Nc2ccc(C)c(C)c2)n1 (stereo unspecified) | x | x | n | n
CCOc1ccc(-c2c(C(=O)N/N=C/c3cccc(Br)c3)nnn2-c2nonc2N)cc1 | 20 | n | n | n
COc1ccc(NC(=O)[C@@H]2[C@@H]3C(=O)N(C4CCCCC4)C(=O)[C@@H]3C3c4ccccc4C=CN32)cc1 (stereo partly specified) | 17 | n | n | n
CCc1cccc(NC(=O)[C@@H]2CCCN2C2=NS(=O)(=O)c3ccccc32)c1 | n | n | n | n
CN(C(=O)c1ccccc1C(=O)OCC(=O)c1ccccc1)c1ccccc1 | 30 | n | n | n
